In the supplement of paper PMC9337992:
± gives the standard deviation of the averaged measurements.

Tested on: MDAMB436
Experiment: cell proliferation (confluence) relative to DMSO control; higher = less growth inhibition
Settings: 5 uM; 6 d
Experimental: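 Epigenetic chemical probe screen: 15 TNBC cell lines, 500 cells per well in 384-well plates, treated with 5 uM of each of 36 SGC probes for 6 d. Confluency was imaged by IncuCyte ZOOM and normalised to DMSO control wells. Four replicate wells per compound.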

Compound	cell proliferation [%]
c1ccc([C@@H]2C[C@H]2NC2CCNCC2)cc1	93.8 ± 3.3
COc1cc(C(=O)N2CC[C@@H](O)[C@@H](N)C2)cc2nc(-c3cc4ccccc4n3CC3CC3)n(C)c12	76.4 ± 6.2
O=C(O)CNC(=O)c1c(O)c2ccccc2n(Cc2ccccc2)c1=O	96.4 ± 0.42
